Common to all, as to assay: NCI-60 one-dose screen, 48 h (100 = growth as untreated, 0 = no growth, -100 = all killed)
Holding throughout (settings): 10 µM unless noted

Test [1] deals with DU-145 prostate.
For test [2], the system named is K-562 leukemia.
Test [3] deals with MALME-3M melanoma.
Test [4] has as its system MDA-MB-231 breast.
Test [5] has as its system RXF 393 renal.
The test system of test [6] is SF-268 CNS.
Test [7] relates to SF-295 CNS.
The test system of test [8] is SF-539 CNS.
The subject of test [9] is UACC-257 melanoma.
The subject of test [10] is M14 melanoma.

Experimental findings from PubChem BioAssay (NCI) are described below.

This is part of a sample that, as a whole, favours compounds with a hit. Of some 83,000 tested, about 20% had one in any assay.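 Assay: single dose, 48 h. Readout: percent growth (0 = no net growth; negative = cell death). Active: <10.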 Values without a mark were called inactive. Active and inactive are the calls of the source.

With `C(=N/Nc1ncc(-c2cc3cc(-c4ccccc4)ccc3o2)s1)/c1cccs1`, the growth in test [1] is 97.2%; in [2], 96.6%; in [3] it was 97.8%; in [4], 109%; in [5], 129%; in [6] it was 102%. The growth in test [7] was 98.1%; in test [8], 99.6%; in test [9], 102%; in test [10] it was 111%.

Take `Cc1ccc2c(c1)C(=O)/C(=C/c1cccc(OCC(=O)c3ccc(Cl)cc3)c1)CS2`: the growth in [1] is 108%; in test [2], 29.2%; in test [3] it was 95.9%; in [4], 61.9%; in [5], 4.49% (active); in test [6], 108%. Also, the growth is 125% in [7], 112% in [8], 120% in test [9] and 107% in test [10].

Consider `CCCCN1CCCn2c1nc1c2c(=O)n(CCC)c(=O)n1CCC`, for which the growth is 105% in test [1]; 75.7% in test [2]; 123% in test [3]; 93.8% in test [4]; 91.3% in test [5]; 95.2% in [6]. The growth in test [7] is 102%; in test [8], 100%; in test [9] it was 97.4%; in [10], 110%.

Consider `Cn1cc(-c2nonc2-c2c[nH]c3ccccc23)c2cccnc21`, for which the growth was 67.7% in test [1]; 12.7% in [2]; 50.5% in [3]; 59.6% in test [4]; 36.1% in test [5]; 56.5% in [6]. The growth in test [7] is 51.4%; in [8] it was 41.9%; in test [9], 55%; in test [10], 21.2%.

`Nc1n[nH]c2ccc([C@@H]3Nc4ccc5cn[nH]c5c4[C@H]4C5CCC(C5)[C@@H]34)cc12` (stereo not given in full): the growth in test [1] is 18.3%; in [2], 10.8%; in test [3], 51.7%; in test [4], 50.8%; in [5], -1.15% (active); in test [6], 42%. Also, the growth in test [7] is 13.2%; in test [8], -19.6% (active); in test [9], 72.6%; in [10], 10.7%.

In the case of `c1ccc(-c2cc3n4c(-c5ccccc5)nn(-c5ccccc5)c4cnc-3n2)cc1`, the growth in test [1] was 38.6%; in test [2] it was 104%; in [3] it was 60.1%; in [4], 36.2%; in test [5], -16.1% (active); in test [6], 46.1%. Moreover, the growth in test [7] is 30.7%; in test [8], 48%; in test [9], 22.1%; in test [10], 71.4%.

As for `O=C1/C(=C/c2cn(-c3ccccc3)nc2-c2ccccc2)SC(=S)N1CCc1ccccc1`, the growth in test [1] was 110%; in [2], 108%; in test [3], 104%; in test [4] it was 106%; in test [5], 111%; in test [6], 95.5%. Besides, the growth was 103% in test [7], 106% in test [8], 113% in test [9] and 102% in test [10].

On to `Cc1nn(-c2ccc(F)cc2)c2ncnc(Nc3ccc(NC(=O)Nc4ccc(Cl)c(C(F)(F)F)c4)cc3)c12`, for which the growth in test [1] was 41.8%; in test [2] it was 15.3%; in [3], 34%; in test [4], 71.6%; in test [5], 19.4%; in test [6], 66%. For the same compound, the growth in [7] is 6.74% (active); in test [8], 48.2%; in test [9] it was 26.8%; in test [10], 38.1%.

As to `CN(CCCCCl)P(=O)(OCc1ccc([N+](=O)[O-])o1)C(F)(F)c1ccc(CC(=O)NC[C@@H](O)/C=C\[C@@H](O)[C@H](CO)Cc2ccccc2)cc1` (stereo not given in full), the growth in test [1] is 105%; in [2] it was 50.2%; in test [3] it was 92.1%; in [4], 89.3%; in test [5] it was 100%; in [6], 98.5%. The growth in test [7] was 98.3%; in [8] it was 102%; in test [9], 92.2%; in test [10], 95.3%.

On to `NS(=O)(=O)c1ccc(CN=C2NC(=O)S/C2=C\c2ccc(Br)cc2)cc1`, for which the growth in test [1] is 111%; in [2] it was 102%; in test [3], 93.8%; in test [4], 101%; in test [5] it was 105%; in test [6], 92.3%. The growth in test [7] is 102%; in [8], 92.3%; in test [9] it was 102%; in test [10], 102%.

Take `CN(C)S(=O)(=O)c1cccc(-c2nc3sc4c(c3c(=O)[nH]2)CCCC4)c1`: the growth in test [1] was 54.5%; in [2], 37.9%; in test [3], 17.2%; in [4], 34.8%; in test [5], 10.7%; in test [6] it was 64.9%. For the same compound, the growth in test [7] is 24.7%; in test [8] it was 23%; in test [9] it was 75%; in [10], 48%.

Turning to `O=S(=O)(Nc1ccc(Cl)c(F)c1)c1ccc(-c2cnc(C3CC3)o2)cc1`, the growth in [1] is 16.6%; in [2], 12.3%; in test [3] it was 35.3%; in test [4], 37.8%; in [5], -7.66% (active); in [6], 52.1%. Moreover, the growth was 10.3% in test [7], -15.5% (active) in [8], 52.9% in [9] and 19.5% in [10].

As to `O=C(COc1cccc(/C=C2\COc3ccccc3C2=O)c1)Nc1nccs1`, the growth in test [1] is 96.6%; in test [2], -80.5% (active); in [3], 54.2%; in [4] it was 83.7%; in test [5] it was 48.3%; in test [6], 70.1%. The growth is 112% in [7], 83.7% in [8], 86% in test [9] and -78.2% (active) in test [10].

On to `C=C1C(=O)O[C@H]2[C@H]1CC/C(COC(=O)c1cc3cc(OC)ccc3[nH]1)=C\CC[C@@]1(C)O[C@@H]21`, for which the growth in test [1] is -94.4% (active); in test [2] it was 0.302% (active); in [3], -85.3% (active); in test [4], -71.6% (active); in [5], -95.1% (active); in test [6], -82.8% (active). Besides, the growth in test [7] is 47.5%; in [8], -93.4% (active); in [9] it was -89.6% (active); in test [10], -52.9% (active).

Turning to `O=C1/C(=C(/c2ccccc2)N2CCOCC2)Cc2ccccc21`, the growth was -42.4% (active) in test [1]; 35.2% in [2]; 9.61% (active) in test [3]; 8.95% (active) in test [4]; 42% in [5]; 11.3% in [6]. For the same compound, the growth is 75.8% in test [7], -45.6% (active) in [8], 65.4% in [9] and -34.7% (active) in test [10].

For the compound `Oc1cccc(-c2nc(N3CCOCC3)c3c4c(sc3n2)CCCC4)c1`, the growth in test [1] is 37.8%; in test [2], 69.1%; in [3], 49%; in test [4], 43.2%; in [5], 16.3%; in test [6], 36.8%. Also, the growth in [7] was 75.6%; in test [8] it was 50.6%; in test [9], 69.7%; in [10], 60.7%.

Consider `COc1ccc(CCNc2nc(SC)nc(-c3cccc([N+](=O)[O-])c3)c2C#N)cc1OC`, for which the growth is 91.7% in test [1]; 92.1% in test [2]; 77.8% in [3]; 83.1% in test [4]; 90.1% in [5]; 63.6% in test [6]. In addition, the growth in [7] was 88.5%; in test [8], 74.6%; in test [9], 89.7%; in [10] it was 93.1%.

As to `N#C/C(=C\c1ccc(-c2ccc(Cl)c(Cl)c2)o1)c1nc(-c2ccco2)cs1`, the growth in [1] is 114%; in [2], 113%; in [3], 89.1%; in [4] it was 84.1%; in [5], 121%; in test [6], 97.2%. Further, the growth in [7] was 98.7%; in [8], 101%; in [9], 118%; in test [10], 99.3%.

On to `O=C1/C(=C/c2ccc(Cl)cc2)SC(=S)N1CCc1ccc(O)cc1`, for which the growth in [1] was 50.2%; in test [2], 96.9%; in test [3] it was 81.5%; in test [4], 84%; in [5] it was 94.1%; in [6], 85%. In addition, the growth was 102% in [7], 80% in test [8], 99.5% in [9] and 104% in test [10].

In the case of `N#CN1CC[C@H](C(=O)Nc2cc3cc(C(N)=O)ccc3cn2)C1`, the growth was 7.18% (active) in test [1]; 2.99% (active) in [2]; -21.8% (active) in test [3]; -0.49% (active) in [4]; -52.3% (active) in [5]; -9.68% (active) in [6]. Besides, the growth was 2.85% (active) in test [7], -35.9% (active) in test [8], -27.9% (active) in test [9] and -26.5% (active) in test [10].

As for `O=C1c2cc3c(cc2-c2c1c1ccc(F)cc1c(=O)n2C[C@H](O)[C@@H](O)[C@H](O)CO)OCO3`, the growth is 2.47% (active) in [1]; 9.69% (active) in test [2]; -54.6% (active) in test [3]; 11.1% in test [4]; -47.1% (active) in [5]; 11.2% in test [6]. In addition, the growth was -0.994% (active) in test [7], -44.6% (active) in test [8], -44.3% (active) in [9] and -14% (active) in test [10].

Turning to `Cc1nn(-c2ccc(F)cc2)c2ncnc(Oc3ccc(NC(=O)Nc4ccc(Cl)c(C(F)(F)F)c4)cc3)c12`, the growth in [1] was 106%; in test [2] it was 105%; in test [3] it was 100%; in [4], 103%; in test [5], 107%; in test [6], 93.4%. Also, the growth in [7] was 102%; in [8] it was 96.8%; in test [9] it was 99.9%; in [10] it was 106%.

Turning to `C=C1c2nc3ccccc3n2C=C(c2ccc(OC)cc2)N1Cc1ccccc1`, the growth in test [1] was 103%; in [2], 73.5%; in test [3], 109%; in test [4], 100%; in test [5] it was 101%; in test [6], 89.2%. Also, the growth in [7] is 103%; in test [8], 115%; in [9] it was 97.1%; in test [10], 98.1%.

As to `COc1ccc(/C=C/C(=O)c2cc(O)ccc2O)cc1`, the growth was 89.3% in [1]; 66.4% in test [2]; 100% in test [3]; 77.4% in [4]; 81.6% in [5]; 84.4% in [6]. Further, the growth in [7] is 111%; in test [8], 88.4%; in test [9] it was 75.5%; in [10], 105%.

As for `COc1cccc(/C=C2\Oc3cc(OCCN4CCCC4)ccc3C2=O)c1`, the growth is 98.5% in [1]; -26.9% (active) in test [2]; 104% in [3]; 96.3% in test [4]; 97.5% in test [5]; 91.8% in test [6]. Also, the growth in test [7] is 105%; in [8], 88.9%; in test [9] it was 111%; in [10], 98.7%.

Regarding `CC(C)(C)N1CCC1CN` (stereo not given), the growth in test [1] is 118%; in [2], 135%; in [3], 147%; in test [4], 116%; in [5], 155%; in [6], 100%. In addition, the growth in test [7] was 115%; in test [8] it was 91.8%; in test [9] it was -6.55% (active); in [10], 101%.

`COc1ccc(NC2=C(Sc3nc(C)cc(C)n3)C(=O)N(Cc3ccccc3)C2=O)cc1Cl`: the growth in test [1] was 113% [30 µM]; in test [2], 69.7% [30 µM]; in test [3] it was 95.4% [30 µM]; in test [4] it was 85.4% [30 µM]; in test [5] it was 50.8% [30 µM]; in test [6], 57.8% [30 µM]. The growth in test [7] is 39.6% [30 µM]; in test [8], 101% [30 µM]; in test [9], 43.9% [30 µM]; in test [10], 95.9% [30 µM].
